AF4-AF9 inh: inhibitors of AF4 peptide binding to AF9, primary screen, biochemical, AlphaScreen, biotin-AF4 peptide, FLAG-AF9, single point. Protein AF-9 (Homo sapiens), P42568. actives 0.47% (n = 350,000). inhibition, % at 10 µM. AID 651704, 2012;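 active = every replicate reaching a set inhibition limit, whatever the replicate mean, cut at about 25% in these data; inconclusive = mean inhibition reaches that limit but some replicates miss it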;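 note: 0% = plate neutral control median and 100% = total signal loss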
SMARCA2 activ: SMARCA2 (BRM) function activators, primary screen, cell-based, luminescence, high throughput | MG213 cells, MMTV-luciferase reporter, dexamethasone, overnight | activation, % at 9.1 µM | actives 1% (n = 370,000); in the data active = activation above about 7.8%;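 note: 0% = vehicle wells and 100% = reference activator wells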
MITF act: activators of MITF-driven TRPM1 promoter reporter, primary screen, cell-based, SK-MEL-5, luciferase, single point; activation, % at 12.5 µM; AID 588334, 2011; SK-MEL-5 TRPM1-promoter luciferase, 24 h; % of positive control, neutral wells = 0; actives 0.75% (n = 300,000);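 active = mean activation of at least 80% with every replicate also reaching 80%; inconclusive = mean reaches 80% but some replicate falls short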;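 note: 0% = neutral control wells and 100% = parthenolide positive control wells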
esBAF inh: Bmi1 luciferase reporter increase in mESCs, primary screen, esBAF inhibitor project, mouse ES cells, Bmi1 luciferase knock-in, single point; actives 2% (n = 350,000); reporter increase, % at 12.5 µM; 24 h; 100% = twice the neutral-well signal; in the data active = activation above about 40%; inconclusive = no clear call, values can overlap the other calls;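 note: 0% = median of the plate's neutral control wells and 100% = double that signal; a rise in the Bmi1 reporter signal indicates esBAF inhibition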
Wnt bcat act: Wnt/beta-catenin pathway activators, primary screen, cell-based, plate reader, single point | Wnt/beta-catenin reporter cell assay, activator | activation, % at 9.35 µM | actives 1.2% (n = 300,000) | AID 743398, 2014; in the data active = activation above about 30%, passing the limit was not always enough; inconclusive = no clear call, values can overlap the other calls;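 note: 0% = neutral control wells and 100% = positive control wells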
FGF22 binding: binders of human FGF22 protein, primary screen, FGF22 synaptogenesis inhibitor project, biophysical, thermal shift, single point. Fibroblast growth factor 22 (Homo sapiens), Q9HCT0. recombinant FGF22 thermal shift, SYPRO orange fluorescence; percent of sucrose octasulfate shift, DMSO zero. activity (Tm shift, normalised), % at 9.99 µM. actives 1.5% (n = 340,000). AID 651658, 2012;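 active = mean Tm shift, scaled 0 neutral to 100 positive control, at about 1.3% or above, every replicate too, limit read from the data; inconclusive = no clear call, values can overlap the other calls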
Target sequence (Q9HCT0 whole entry, looked up): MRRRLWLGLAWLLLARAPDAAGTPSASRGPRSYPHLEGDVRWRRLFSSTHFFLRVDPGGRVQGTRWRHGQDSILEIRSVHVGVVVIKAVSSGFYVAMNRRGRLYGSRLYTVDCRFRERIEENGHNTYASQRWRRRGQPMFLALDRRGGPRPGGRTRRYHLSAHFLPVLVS
* = called active by the depositor; ? = inconclusive; / = no result given. An excerpt weighted towards active compounds, which were near 4.3% of everything screened.

SMILES | AF4-AF9 inh | SMARCA2 activ | MITF act | esBAF inh | Wnt bcat act | FGF22 binding
Cc1nn2cc(-c3ccc(-c4ccccc4)cc3)nc2s1 | / | -2.1 | 32.1 | -42.4 | ? | /
COc1ccc(/C=N\NC(=O)c2cc(O)c(O)c(O)c2)cc1COc1ccc(C(=O)OCC(C)C)cc1 | 53.9* | -0.9 | 4.7 | 1.6 | -2.2 | 0.2
Cc1cc(NC(=O)c2sc3ccccc3c2O)no1 | 1.0 | 5.5 | 10.5 | 29.4 | 34.0* | 0.0
CS(=O)(=O)Nc1cccc(-c2cnc3ccccc3n2)c1 | -0.9 | 6.4 | 98.0* | 32.1 | 15.5 | 0.2
O=[N+]([O-])c1c(Nc2ccccc2O)cc(Cl)c2nonc12 | 14.6 | 3.7 | -105.6 | -31.8 | -7.5 | -0.1
C[C@H](NC(=O)C[C@@H]1C[C@H]2c3cc(NC(=O)CN(C)C)ccc3O[C@H]2[C@H](CO)O1)c1ccccc1 | -0.3 | / | / | -1.2 | / | -0.2
CN(C)/C=C(\C=O)c1ncc(C(F)(F)F)cc1Cl | 0.4 | -0.1 | 5.1 | / | -1.4 | 43.0*
Cn1cc(CN2CCN(CCO)CC2)c(-c2ccc(Oc3ccccc3)cc2)n1 | 3.0 | 1.4 | 0.1 | -4.6 | -3.0 | 43.5*
C[C@@H]1CN([C@@H](C)CO)C(=O)c2cc(-c3ccc(F)cc3)cnc2O[C@@H]1CN(C)CC1CCCC1 | -1.8 | / | / | -10.9 | / | -0.5
CC=Cc1ccc2n(c1=O)C[C@H]1[C@H](CO)[C@@H](C(=O)N3CCOCC3)N(CC3CC3)[C@@H]21 (mixture of isomers) | -1.7 | / | / | 0.5 | / | -0.2
O=C(C[C@H]1C=C[C@@H](NC(=O)CC2CC2)[C@@H](CO)O1)NCc1ccc(Cl)cc1 | -8.1 | / | / | 0.6 | / | -0.1
CCCC(=O)Nc1nnc(CCOC)s1 | -11.6 | -1.0 | -4.0 | / | -5.8 | -0.2
N#Cc1ccccc1COc1ccc(/C=C/C(=O)O)cc1 | -1.6 | -7.2 | -52.3 | / | -6.6 | 43.2*
N#Cc1ccccc1NC(=O)CSc1nccn1CCc1ccccc1 | / | 0.7 | 51.7 | 56.0* | / | /
O=C(Nc1ccc(F)c(Cl)c1)c1cc(-c2ccco2)on1 | -0.9 | -1.4 | 22.5 | -1.3 | 37.5* | 0.0
CN(C)c1ccc(C2NC(=O)c3ccccc3N2)cc1 (stereo unspecified) | -0.6 | 4.1 | 77.2 | -24.1 | 31.0* | -0.1
Cc1csc2nc(CSc3ccc(Cl)cc3)cn12 | / | / | 91.8* | / | / | /
Cc1cc(Cl)ccc1NC(=O)c1ccc2c(c1)OCO2 | -9.0 | 0.4 | / | 77.1* | 11.0 | 0.2
Cc1noc(C)c1-c1ccc(C(=O)NC2CCCCC2)c2occc12 | -1.7 | -1.2 | / | 52.9* | 24.4 | -0.4
COc1cc(C)ccc1OCc1cc(C(=O)NC(C)Cn2cncn2)no1 (stereo unspecified) | 0.1 | 1.4 | 122.5* | 77.6* | 18.7 | -0.2
CC1Cc2ccccc2N1C(=O)CNCCCN(C)C (stereo unspecified) | / | -3.4 | -7.7 | / | / | /
c1ccc(-c2ccc(C(c3ccccc3)n3ccnc3)cc2)cc1 (stereo unspecified) | 1.5 | -2.7 | 5.0 | 11.3 | -1.1 | -0.2
CCS(=O)(=O)Nc1ccc2c(c1)C(=O)N(C)C[C@H](OC)[C@@H](C)CN(C(=O)COC)[C@H](C)CO2 | 3.4 | / | / | -3.8 | / | /
c1ccc(Nc2ccc3c4c(cccc24)CC3)cc1 | / | -0.9 | / | 0.2 | -0.8 | /
O=C(Nc1nc2cc3c(cc2s1)OCCO3)c1cccs1 | -16.4 | -3.4 | -15.4 | -57.1 | 32.4* | 0.5
SMILES | AF4-AF9 inh | SMARCA2 activ | MITF act | esBAF inh | Wnt bcat act | FGF22 binding
O=C(/C=C/Nc1ccccc1Oc1ccccc1)c1ccco1 | 11.2 | 7.9* | 4.9 | 13.7 | -0.5 | /
CCC(=O)N1CC2(CCN(C(C)=O)CC2)c2c([nH]c3cc(OC)ccc23)[C@@H]1CO | -0.7 | / | / | / | / | 0.0
C[C@H](CO)N1C[C@H](C)[C@@H](CN(C)Cc2ccc(Cl)c(Cl)c2)Oc2c(NC(=O)c3cnccn3)cccc2C1=O | 3.9 | / | / | 19.3 | / | 0.1
N#C/C(=C/c1ccc(OCc2ccccc2)cc1)C(=O)NC1CCCCC1 | / | -2.1 | / | 30.9 | -0.4 | /
Fc1ccc(N2C(=S)SC(=Nc3ccccc3)C2=Nc2ccccc2)cc1 | 4.5 | 0.9 | 67.5 | / | 57.6* | 0.1
CN(C)C(=O)c1cccc(-c2csc(N3CCC(C(N)=O)CC3)n2)c1 | -2.4 | 2.1 | / | / | 15.7 | -0.1

From PubChem
